This note sets out measurements from PubChem BioAssay AID1345085 (National Center for Advancing Translational Sciences (NCATS), 2018).

Results filed as inconclusive are left out. Activity calls are given as the source filed them. Calls come from the whole dose curve; as a rule, active = well fitted cell-killing curve with a large enough effect; inconclusive = small, poorly fitted or top-dose-only effect, or effect the other way; inactive = no such curve, though single readings can be large or run the other way.
% is set by controls: 0 for no effect and ±100 for the full control effect; potency is the fitted concentration of half-maximal effect.

In this assay the test system is Jar. The assay can be described thus: Confirmatory qHTS for gynecologic anti-cancer compounds from libraries of approved drugs and bioactive compounds. Note: nearly all actives have a fitted effect of over 55% in size. The following applies: gynecologic cancer cell panel viability, ATPlite luminescence, 48 h; series mostly up to 57.6 µM; activity change, negative = viability loss: at the top concentration. Put shortly: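 1,000 cells/well; 16 h pre-incubation 37 C, 5% CO2; pin-transferred cpd in DMSO, 11 conc (1:3), 57.5 uM–0.977 nM; 48 h; ATPlite, 15 min RT; luminescence → IC50.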
A general note: qHTS replaces the single test concentration by a dilution series.
Turning to `CCCCN(CCCC)C(=O)CN1C[C@H](c2ccc3c(c2)OCO3)[C@@H](C(=O)O)[C@@H]1c1ccc(OC)cc1`, the “activity change, negative = viability loss” value was -5.2% (inactive).

As for `C#C[C@]1(O)CC[C@H]2[C@@H]3CCC4=CC(=O)CC[C@@H]4[C@H]3CC[C@@]21CC`, the “activity change, negative = viability loss” value is 7.43% (inactive).

For `Cc1cc(Nc2nc(N[C@@H](C)c3ccc(F)cc3)c(C#N)cc2F)n[nH]1`, the Potency was 2.73 µM (active).

With `Cn1cnc([N+](=O)[O-])c1Sc1ncnc2nc[nH]c12`, the Potency is 27.3 µM (active).

For `Cc1ccn(-c2ccc(-c3ncco3)cc2)c(=O)c1-c1ccc2nc(N)ncc2c1`, the “activity change, negative = viability loss” value is -26.5% (inactive).

For `Nc1nc(=S)c2[nH]cnc2[nH]1`, the Potency is 9.68 µM (active).

As to `Cc1cc(C2CCCCC2)n(O)c(=O)c1`, the Potency was 8.86 µM (active).

On to `CC(C)n1c(/C=C/[C@@H](O)C[C@@H](O)CC(=O)O)c(-c2ccc(F)cc2)c2ccccc21`, for which the Potency was 10.9 µM (active).

With `CN[C@@H](C)C(=O)N[C@H]1CN(C(=O)CC(C)C)CC[C@H]2CC[C@@H](C(=O)NC(c3ccccc3)c3ccccc3)N2C1=O`, the “activity change, negative = viability loss” value was 10.5% (inactive).

As to `CCN1CCN(Cc2ccc(-c3cc4c(NC(C)c5ccccc5)ncnc4[nH]3)cc2)CC1` (stereo not drawn), the Potency is 21.7 µM (active).

Consider `COc1cc(Nc2c(C#N)cnc3cc(OCCCN4CCN(C)CC4)c(OC)cc23)c(Cl)cc1Cl`, for which the Potency is 24.3 µM (active).

For `O=C(Nc1cccnc1)N1CCC(Cc2cccc(Oc3ccc(C(F)(F)F)cn3)c2)CC1`, the Potency was 9.68 µM (active).

As for `Cc1cc(C(C)Nc2ccccc2C(=O)O)c2nc(N3CCOCC3)cc(=O)n2c1` (stereo not drawn), the Potency is 0.968 µM (active).

Take `CCOc1ccc(Nc2nc(-c3c(C)nc4ccccn34)cs2)cc1`: the Potency is 0.0243 µM (active).

As for `Cc1cc(Nc2nc(N[C@@H](C)c3ncc(F)cn3)ncc2Cl)n[nH]1`, the “activity change, negative = viability loss” value was 19.1% (inactive).

On to `CC(Oc1cc(-n2cnc3ccc(CN4CCN(C)CC4)cc32)sc1C(N)=O)c1ccccc1C(F)(F)F` (stereo not drawn), for which the Potency was 3.06 µM (active).

Turning to `O=C(/C=C/c1cccc(S(=O)(=O)Nc2ccccc2)c1)NO`, the Potency is 0.943 µM (active).

In the case of `Cc1cc(Nc2cc(N3CCN(C)CC3)nc(/C=C/c3ccccc3)n2)n[nH]1`, the Potency was 24.3 µM (active).

Consider `CCN(CC)CCOc1ccc(/C(=C(\Cl)c2ccccc2)c2ccccc2)cc1`, for which the Potency was 89.1 µM (active).

Consider `CN1CCN(c2ccc(OC(F)(F)F)c(Nc3ncc4c(n3)-c3c(c(C(N)=O)nn3CCO)CC4)c2)CC1`, for which the Potency was 0.153 µM (active).

As for `COc1ccccc1N1CCN(CC(O)COc2cccc3ccccc23)CC1` (stereo not drawn), the “activity change, negative = viability loss” value is -22.6% (inactive).

Regarding `Cc1csc(NC(=O)c2sc3nc4c(c(C(F)(F)F)c3c2N)CCC4)n1`, the Potency is 3.43 µM (active).

Consider `COc1ccc2cc3[n+](cc2c1OC)CCc1cc2c(cc1-3)OCO2`, for which the Potency was 4.32 µM (active).

Turning to `CC(=O)Nc1cccc(-n2c(=O)n(C3CC3)c(=O)c3c(Nc4ccc(I)cc4F)n(C)c(=O)c(C)c32)c1`, the “activity change, negative = viability loss” value is 5.76% (inactive).

As to `CNC(=O)c1ccccc1Sc1ccc2c(/C=C/c3ccccn3)n[nH]c2c1`, the Potency is 19.3 µM (active).

Regarding `CN1C(=O)C(Cc2c[nH]c3ccccc23)NC1=S` (stereo not drawn), the “activity change, negative = viability loss” value is -8.95% [at 19.5 µM] (inactive).

For `Fc1cc(-c2cccc3ncc(-c4cnn(C5CCNCC5)c4)nc23)cc(F)c1CN1CCOCC1`, the Potency was 34.3 µM (active).

In the case of `Cc1cc(Nc2cc(N3CCN(C)CC3)nc(Sc3ccc(NC(=O)C4CC4)cc3)n2)n[nH]1`, the “activity change, negative = viability loss” value is -12.5% (inactive).

With `Oc1cn2c(n1)Nc1ccc(Cl)c(Cl)c1C2`, the “activity change, negative = viability loss” value was 17.7% [at 19.5 µM] (inactive).

Take `CC[C@H](Nc1ncnc2nc[nH]c12)c1nc2cccc(F)c2c(=O)n1-c1ccccc1`: the activity change, negative = viability loss was -10.1% [at 10.7 µM] (inactive).

As to `Cc1ccc(C(N)=O)cc1Nc1nccc(-c2cn(C(C)C)c3cnccc23)n1`, the Potency was 6.85 µM (active).

`Cc1ccc(NC(=O)c2ccc(CN3CCN(C)CC3)cc2)cc1Nc1nccc(-c2cccnc2)n1`: the “activity change, negative = viability loss” value was -3.28% (inactive).

Consider `Nc1ccccc1NC(=O)c1ccc(CNC(=O)OCc2cccnc2)cc1`, for which the Potency is 4.32 µM (active).

`CCCc1nn(C)c2c(=O)[nH]c(-c3cc(S(=O)(=O)N4CCN(C)CC4)ccc3OCC)nc12`: the “activity change, negative = viability loss” value was 15.7% (inactive).

`Cc1ccc(C(=O)N(CCCN)C(c2nc3cc(Cl)ccc3c(=O)n2Cc2ccccc2)C(C)C)cc1` (stereo not drawn): the Potency is 0.0153 µM (active).

As for `COc1c(C)c2c(c(O)c1C/C=C(\C)CCC(=O)OCCN1CCOCC1)C(=O)OC2`, the “activity change, negative = viability loss” value was -6.9% (inactive).

Take `CC[C@@]1(O)C(=O)OCc2c1cc1n(c2=O)Cc2c-1nc1ccccc1c2/C=N/OC(C)(C)C`: the Potency was 0.968 µM (active).

For `NC(=O)c1ccc2nc(-c3ccc(Oc4ccc(Cl)cc4)cc3)[nH]c2c1`, the Potency is 24.3 µM (active).
